A short description of assay [1]: A CellTox Green Cytotoxicity Assay to monitor cytotoxicity in HEK293 cells - 32 hour (AID 1224881). Also: nearly all actives have a fitted effect of over 40% in size. Put shortly: (§1)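 HEK293 cells premixed with CellTox Green dye were seeded at 600 cells/well and left 5 h at 37 C/5% CO2 before pin transfer of 23 nL compound in DMSO. Fluorescence from dye bound to dead-cell DNA was read during 40 h treatment.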
A short description of assay [2]: A CellTox Green Cytotoxicity Assay to monitor cytotoxicity in HepG2 cells - 0 hour (AID 1224882). Also: nearly all actives have a fitted effect of over 35% in size. Put shortly: (§2)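 HepG2 cells were seeded together with the CellTox Green dye at 600 cells/well, left 5 h at 37 C/5% CO2, then given compounds in DMSO. Fluorescence from dye bound to dead-cell DNA was read repeatedly over 40 h of treatment at 37 C.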
Assay [3] in a line: A CellTox Green Cytotoxicity Assay to monitor cytotoxicity in HepG2 cells - 32 hour (AID 1224883). Also: nearly all actives have a fitted effect of over 50% in size. Put shortly:
as §2

The nature of assay [4]: A CellTox Green Cytotoxicity Assay to monitor cytotoxicity in HEK293 cells - 8 hour (AID 1224884). Also: nearly all actives have a fitted effect of over 35% in size. Put shortly: as §1
Assay [5] in a line: qHTS RealTime-Glo MT Cell Viability Assay in HepG2 cells - 16 hour (AID 1224885). Also: nearly all actives have a fitted effect of over 50% in size. Put shortly:
(§3)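 Cells + NanoLuc/prosubstrate dispensed (600 cells/well) → 5 h at 37 C/5% CO2 → compounds in DMSO transferred → 40 h incubation at 37 C, luminescence read at 0, 8, 16, 24, 32, 40 h.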
Background: In qHTS, concentration-response curves come from the screen itself.

Assay [6] is described as follows: qHTS RealTime-Glo MT Cell Viability Assay in HEK293 cells - 24 hour (AID 1224886). Also: nearly all actives have a fitted effect of over 50% in size. As to activity change, negative = cytotoxicity: top concentration of the series differs between compounds. Put shortly:
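Tox21 10K qHTS, HEK293, 600 cells/well, RealTime-Glo reagent co-dispensed with cells; 5 h preincubation, compound by pintool, 37 C, luminescence at 0–40 h.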

Assay [7] in a line: A CellTox Green Cytotoxicity Assay to monitor cytotoxicity in HEK293 cells - 16 hour (AID 1224888). Also: nearly all actives have a fitted effect of over 35% in size. Put shortly:
as §1

The nature of assay [8]: A CellTox Green Cytotoxicity Assay to monitor cytotoxicity in HepG2 cells - 8 hour (AID 1224890). Also: nearly all actives have a fitted effect of over 45% in size. Put shortly:
as §2

Assay [9] in a line: qHTS RealTime-Glo MT Cell Viability Assay in HEK293 cells - 8 hour (AID 1224887). Also: nearly all actives have a fitted effect of over 50% in size. As to activity change, negative = cytotoxicity: top concentration of the series differs between compounds. Put shortly:
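HEK293 cells mixed with RealTime-Glo reagents (NanoLuc plus cell-permeant prosubstrate) at 600 cells/well, preincubated 5 h at 37 C/5% CO2, then given 23 nL compound in DMSO. Nonlytic luminescence from viable cells was read at 0, 8, 16, 24, 32 and 40 h.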

Assay [10] can be described thus: qHTS RealTime-Glo MT Cell Viability Assay in HepG2 cells - 0 hour (AID 1224889). Also: nearly all actives have a fitted effect of over 50% in size. Put shortly: as §3

Values without a mark were called inactive. Results filed as inconclusive are left out. Activity calls are given as the source filed them. Calls follow the shape of the dose curve; as a rule, active = well fitted curve in the direction sought with a large enough effect in the repeat runs; inconclusive = weak or mixed curves; inactive = no such curve, though single readings can be large; an effect the other way counts as inactive or inconclusive.
% is scaled to controls: 0 for no effect and ±100 for the full control effect; potency is read from the fitted curve at half-maximal effect.

Consider `COC(=O)CS`, for which the Potency entry in [1], in [2], in assay [3], in assay [4], in assay [5] and in assay [6] was “inactive” throughout. Besides, the Potency result in [7] and in [8] was “inactive” in each case.
Consider `COc1cc(Nc2c(C#N)cnc3cc(OCCCN4CCN(C)CC4)c(OC)cc23)c(Cl)cc1Cl`, for which the Potency in assay [1] was 21.3 µM (active); in assay [3], 9.52 µM (active); in assay [6] it was 9.52 µM (active); in [9], 23.9 µM (active). The Potency result in assay [2], in assay [4] and in assay [7] was “inactive” each time.
With `Cc1cc(=O)c2c(O)c3c(O)cc(=O)c4c3c3c(cc(O)c1c23)C(C)(C)C=4O`, the Potency in [1] was 5.22 µM (active); in assay [2], 4.65 µM (active); in assay [3], 4.14 µM (active); in assay [4], 7.37 µM (active); in assay [7], 7.37 µM (active); in assay [8] it was 4.65 µM (active). In addition, the activity change, negative = cytotoxic in assay [5] is -19% [at 15.8 µM]. The activity change, negative = cytotoxicity is 3.53% [at 15.8 µM] in assay [9] and -2.14% [at 15.8 µM] in assay [10].
In the case of `CC(=O)OCCN(CCOC(C)=O)c1ccc(N=Nc2ccc([N+](=O)[O-])cc2C#N)cc1`, the Potency entry in assay [1], in [2], in [3], in assay [4], in assay [5] and in assay [7] was “inactive” throughout. The Potency entry in [10] and in [8] was “inactive” each time.
In the case of `CCOC(=O)C1=C(C)NC(C)=C(C(=O)OC)C1c1cccc(Cl)c1Cl` (stereo not drawn), the Potency result in assay [1], in assay [2], in assay [3], in assay [4], in [9] and in assay [7] was “inactive” each time. For the same compound, the Potency entry in assay [8] was “inactive”. The Potency in [5] is 19 µM (active); in [10] it was 6.74 µM (active).
In the case of `CN1CCCC(CC2c3ccccc3Sc3ccccc32)C1` (stereo not drawn), the Potency in assay [1] was 23.9 µM (active); in [3], 21.3 µM (active); in [6] it was 23.9 µM (active); in [7] it was 23.9 µM (active). Further, the Potency result in assay [2], in assay [4] and in assay [9] was “inactive” each time.
Turning to `CC(C)(O)c1ccc(CNC(=O)c2cccnc2Oc2ccc3nonc3c2)cc1`, the Potency result in [1], in assay [2], in assay [3], in [4], in [5] and in assay [9] was “inactive” throughout. For the same compound, the Potency result in assay [7], in assay [10] and in assay [8] was “inactive” each time.
Turning to `O=C(Cn1ccnc1[N+](=O)[O-])NCCO`, the Potency result in assay [1], in assay [2], in assay [3], in assay [4], in [5] and in [6] was “inactive” in each case. In addition, the Potency result in [7] and in assay [8] was “inactive” in each case.
As for `CC(C)=CCC/C(C)=C/CC/C(C)=C/C(=O)OCC(=O)[C@@]1(O)CC[C@H]2[C@@H]3CCC4=CC(=O)C=C[C@]4(C)[C@H]3[C@@H](O)C[C@@]21C`, the Potency result in [1], in [2], in assay [3], in assay [4], in assay [7] and in assay [10] was “inactive” throughout. Besides, in assay [8], the Potency entry is “inactive”. Further, the Potency in [6] was 4.25 µM (active).
As to `O=C1Cc2cc(Cl)ccc2N1`, the Potency result in [1], in [2], in [3], in assay [4], in assay [5] and in assay [6] was “inactive” throughout. The Potency result in [7] and in assay [8] was “inactive” each time.
On to `CCCCCCC(C)(C)C(=O)O`, for which the Potency result in assay [1], in assay [2], in assay [3], in assay [5], in assay [6] and in assay [7] was “inactive” each time. Further, the Potency entry in [8] was “inactive”.
Turning to `C/C=C\C/C=C/CCCCCCCCOC(C)=O`, the Potency result in [1], in [2], in assay [3], in assay [4], in [5] and in [6] was “inactive” in each case. Moreover, the Potency result in assay [7] and in assay [8] was “inactive” in each case.
In the case of `O[C@@H]1CO[C@H]2[C@@H]1OC[C@@H]2O`, the Potency entry in assay [1], in assay [2], in [3], in assay [4], in assay [5] and in assay [6] was “inactive” throughout. Also, the Potency result in assay [7] and in assay [8] was “inactive” in each case.
Regarding `C[C@@H](CN(C)C)CN1c2ccccc2Sc2ccccc21`, the figures for the Potency in [1] and in assay [3] were 13.4 µM (active) and 26.8 µM (active), respectively. The Potency entry in assay [2], in assay [4], in assay [9], in assay [7] and in assay [8] was “inactive” each time.
As to `COC(=O)C1=C(C)NC(C)=C(C(=O)O[C@@H]2CCCN(Cc3ccccc3)C2)[C@@H]1c1cccc([N+](=O)[O-])c1`, the Potency result in assay [1], in [2], in [3], in assay [4], in assay [6] and in assay [9] was “inactive” throughout. For the same compound, the Potency entry in assay [7] and in assay [8] was “inactive” throughout. Besides, the Potency in [10] is 5.35 µM (active).
As for `O=C1c2ccccc2C(=O)C1(O)O`, the Potency result in assay [1], in assay [2], in assay [4], in assay [5], in assay [6] and in assay [9] was “inactive” throughout. Moreover, the Potency result in [7], in [10] and in assay [8] was “inactive” each time.
As to `CCCCN1CCCC1C(=O)Nc1c(C)cc(C)cc1C` (stereo not drawn), the Potency in [1] was 16.9 µM (active); in assay [2], 23.9 µM (active); in [4], 15.1 µM (active). Besides, the Potency entry in assay [5] and in assay [9] was “inactive” throughout.
Turning to `O=[N+]([O-])c1cc(C2CCCCC2)c(O)c([N+](=O)[O-])c1`, the Potency entry in [1], in [2], in assay [4], in assay [7] and in assay [8] was “inactive” in each case. In addition, the Potency is 13.8 µM (active) in [6] and 38.8 µM (active) in assay [10].
Consider `CN1C(=O)OC(C)(C)C1=O`, for which the Potency result in assay [1], in [3], in [4], in [5], in [6] and in assay [7] was “inactive” each time. The Potency result in assay [10] and in [8] was “inactive” in each case.
On to `CN1C(=O)N(c2ccccc2Br)Cc2cnc(Nc3ccc4c(c3)OCC(CO)O4)nc21` (stereo not drawn), for which the Potency result in [1], in assay [2], in assay [4], in [7] and in assay [8] was “inactive” in each case. Besides, the Potency in assay [6] was 6.92 µM (active); in [9], 17.4 µM (active).
For the compound `N#[N+]c1ccc2c(S(=O)(=O)[O-])cccc2c1O`, the Potency result in assay [1], in assay [3], in assay [4], in assay [5], in assay [6] and in assay [7] was “inactive” throughout. Also, the Potency result in assay [10] and in assay [8] was “inactive” throughout.
As for `C[C@H]1c2cccc(O)c2C(O)=C2C(=O)[C@]3(O)C(O)=C(C(N)=O)C(=O)[C@@H](N(C)C)[C@@H]3[C@@H](O)[C@@H]21`, the Potency result in [1], in assay [3], in assay [4], in [5], in [6] and in assay [9] was “inactive” each time. Besides, the Potency entry in assay [7] and in [8] was “inactive” in each case.
As for `CCCCCCCC/C=C\CCCCCCCCCCCC(=O)O`, the Potency entry in [1], in assay [3], in assay [4], in assay [5], in assay [6] and in assay [9] was “inactive” each time. Further, the Potency result in assay [7], in assay [10] and in assay [8] was “inactive” in each case.
For the compound `O=C(OCC(O)CO)c1ccccc1Nc1ccnc2cc(Cl)ccc12` (stereo not drawn), the Potency result in [1], in [4], in [5] and in assay [7] was “inactive” throughout. The Potency in assay [3] was 9.52 µM (active); in assay [6], 7.56 µM (active); in assay [9] it was 8.49 µM (active).
Regarding `COc1cc(C(=O)NCCCCCC(=O)O)cc(OC)c1OC`, the Potency result in assay [1], in assay [3], in [4], in assay [5], in assay [6] and in assay [7] was “inactive” in each case. Besides, the Potency entry in [10] and in assay [8] was “inactive” throughout.
For `CCCCOc1ccc(OCCCN2CCOCC2)cc1`, the Potency entry in [1], in assay [3], in assay [4], in assay [5], in [7] and in assay [10] was “inactive” in each case. For the same compound, the Potency result in assay [8] is “inactive”.

These data come from PubChem BioAssay (Tox21).
